Records with an inconclusive call do not appear. Active and inactive are the calls of the source. The call rests on the fitted dose curve; in most records, active means well fitted inhibition curve with a large enough effect; inconclusive means small, poorly fitted or top-dose-only effect; inactive means flat fitted curve, though single readings scatter. Where a SMILES comes first, the peptide text is derived from it. The star is where a group is joined. Hexanoyl = CCCCCC(=O)*
Experiments:
Experiment in all cases: Cytotoxic Profiling of Annotated Libraries Using Quantitative High-Throughput Screening (AID 1296008); further: nearly all actives have a fitted effect of over 60% in size
Details in all cases: Five cell lines viability, CellTiter-Glo ATP luminescence, 48-72 h; max response: active compounds read low
CRL-7250 = system: CRL-7250
How it was run: (§1)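 Cytotoxicity was measured as CellTiter-Glo ATP luminescence, read after 10 min at room temperature. Compound treatment of the cells lasted 48 or 72 hr at 37 degrees Celsius in a qHTS format.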

HEK293 = system: HEK293
How it was run: as §1

HaCat = system: HaCat
How it was run: as §1

KB-3-1 = system: KB-3-1
How it was run: as §1

NIH3T3 = system: NIH3T3
How it was run: as §1

Measured: max response
On the % scale 0 is the no-effect control and ±100 the full control effect.

C=C(CCO)C(=O)OCC1OCC(OC(=O)C(=C)CCO[C@@H]2O[C@H](CO)[C@@H](O)[C@H](O)[C@H]2O)C(O)C1O (stereo not given in full)
inactive: CRL-7250 -6.14% | HEK293 0.294% | HaCat | KB-3-1 4.34% | NIH3T3 -5.54%

CCCCCC(=O)N1CCC[C@H]1C(=O)N[C@@H](Cc1ccc(O)cc1)C(=O)OC (Hexanoyl-Pro-Tyr-OMe)
inactive: CRL-7250 1.02% | HEK293 4.39% | HaCat | KB-3-1 -0.528% | NIH3T3 -4.54%

C=C1C(=O)OC2CC(COC(=O)C(C)C)=C(C(C)CCCOC(C)=O)[C@@H](OC(C)=O)C12 (stereo not given in full)
inactive: CRL-7250 -4.9% | HEK293 5% | HaCat 4.28% | KB-3-1 | NIH3T3

C[C@@H]1C[C@@H](O)[C@@]2(CO)C(CO)=CCC[C@@H]2[C@@]12C[C@@H](c1ccoc1)OC2=O
inactive: CRL-7250 | HEK293 4.88% | HaCat | KB-3-1 4% | NIH3T3

Nc1c(-c2ccccc2)nc(Cl)c2c(O)n[nH]c(=O)c12
inactive: CRL-7250 | HEK293 -7.38% | HaCat | KB-3-1 9.61% | NIH3T3

CNc1nc(C)nc(N[C@H]2CCC[C@@H](C(=O)NCc3ccc(C#N)cc3C(F)(F)F)C2)n1
inactive: CRL-7250 | HEK293 -15.3% | HaCat | KB-3-1 -5.41% | NIH3T3

Oc1ccccc1-c1cc(-c2ccccc2F)[nH]n1
inactive: CRL-7250 3.55% | HEK293 4.01% | HaCat | KB-3-1 -0.368% | NIH3T3 3.17%

COc1cc(Cc2cnc(N)nc2N)c(C(C)C)cc1OC
inactive: CRL-7250 -4.26% | HEK293 | HaCat -0.359% | KB-3-1 4.42% | NIH3T3 3.87%

CCC(CC)CC1(C(=O)Nc2ccccc2SC(=O)C(C)C)CCCCC1
inactive: CRL-7250 | HEK293 -10.7% | HaCat -14% | KB-3-1 0.494% | NIH3T3

O=C(O)CC1(O)C(=O)Nc2ccccc21 (stereo not given)
inactive: CRL-7250 | HEK293 | HaCat -2.76% | KB-3-1 6.03% | NIH3T3 3.37%

CC(C)CC(=O)O[C@@H]1O[C@H](CO)[C@@H](O[C@H]2O[C@H](C)[C@@H](N[C@H]3C=C(CO)[C@@H](O[C@H]4O[C@H](CO)[C@@H](O[C@H]5O[C@H](CO)[C@@H](O[C@H]6O[C@H](CO)[C@@H](O)[C@H](O)[C@H]6O)[C@H](O)[C@H]5O)[C@H](O)[C@H]4O)[C@H](O)[C@H]3O)[C@H](O)[C@H]2O)[C@H](O)[C@H]1O
inactive: CRL-7250 1.09% | HEK293 -7.41% | HaCat | KB-3-1 | NIH3T3 -2.08%

Cc1nc2ccccc2c(-c2ccc3c4c(ccnc24)CCO3)c1[C@H](OC(C)(C)C)C(=O)O
inactive: CRL-7250 -8% | HEK293 4.74% | HaCat | KB-3-1 -6.3% | NIH3T3 -2.71%

COc1c(C)c(OCC=C(C)C)cc2c1CNC2=O
inactive: CRL-7250 -2.67% | HEK293 -5.13% | HaCat | KB-3-1 -3.05% | NIH3T3 -2.21%

CC1(C)CC[C@]2(C(=O)O[C@@H]3O[C@H](CO)[C@@H](O)[C@H](O)[C@H]3O)CC[C@]3(C)C(=CCC4[C@@]5(C)CC[C@H](O[C@@H]6O[C@H](C(=O)O)[C@@H](O[C@@H]7O[C@H](CO)[C@@H](O)[C@H](O)[C@H]7O)[C@H](O)[C@H]6O)C(C)(C)C5CC[C@]43C)C2C1 (stereo not given in full)
inactive: CRL-7250 -9.08% | HEK293 3.3% | HaCat | KB-3-1 | NIH3T3 3.38%

Cc1ccc(Nc2nnc(-c3ccc([N+](=O)[O-])cc3)o2)cc1Cl
inactive: CRL-7250 | HEK293 -16.7% | HaCat | KB-3-1 -2.92% | NIH3T3

NC(N)=NCCC[C@H](NC(=O)c1sccc1NS(=O)(=O)c1cccc2nsnc12)C(=O)O
inactive: CRL-7250 | HEK293 -1.44% | HaCat -1.15% | KB-3-1 | NIH3T3

CC(C)/C=C1/NC(=O)C(C(C)C)n2c1nc1c(O)cccc1c2=O (stereo not given)
inactive: CRL-7250 | HEK293 -10.9% | HaCat | KB-3-1 3.96% | NIH3T3 -2.82%

CC(=O)O[C@@H]1[C@H](O[C@@H]2OC[C@](O)(CO)[C@H]2O)[C@@H](O[C@@H]2O[C@@H](C)[C@H](O)[C@@H](O[C@@H]3O[C@H](CO)[C@@H](O)[C@H](O)[C@H]3O)[C@H]2O)[C@H](OC(=O)[C@]23CCC(C)(C)C[C@H]2C2=CCC4[C@@]5(C)C[C@H](O)[C@H](O[C@@H]6O[C@H](C(=O)O)[C@@H](O)[C@H](O)[C@H]6O)[C@@](C)(C(=O)O)C5CC[C@@]4(C)[C@]2(C)CC3)O[C@@H]1C (stereo not given in full)
inactive: CRL-7250 -6.6% | HEK293 -7.53% | HaCat | KB-3-1 3.25% | NIH3T3
